Screening data: PubChem BioAssay, several laboratories
Compounds with a hit are over-represented: about 22% of the library has one in this group of screens.
CYP2C19 activ = increases human CYP2C19 enzyme activity; activation factor at 5 µM; 96,000 tested, under 10 active; recombinant CYP2C19, luciferin-H EGE luminescence; stronger effect = higher value; 0 = fully inhibited enzyme, 1 = untreated enzyme; P33261; AID 1025;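 active means activation factor of at least 2 at 5 µM in the primary screen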;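 further: 0 = wells with 2.5 mM tranylcypromine and 1 = vehicle-only wells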
Target sequence (P33261 whole entry, looked up): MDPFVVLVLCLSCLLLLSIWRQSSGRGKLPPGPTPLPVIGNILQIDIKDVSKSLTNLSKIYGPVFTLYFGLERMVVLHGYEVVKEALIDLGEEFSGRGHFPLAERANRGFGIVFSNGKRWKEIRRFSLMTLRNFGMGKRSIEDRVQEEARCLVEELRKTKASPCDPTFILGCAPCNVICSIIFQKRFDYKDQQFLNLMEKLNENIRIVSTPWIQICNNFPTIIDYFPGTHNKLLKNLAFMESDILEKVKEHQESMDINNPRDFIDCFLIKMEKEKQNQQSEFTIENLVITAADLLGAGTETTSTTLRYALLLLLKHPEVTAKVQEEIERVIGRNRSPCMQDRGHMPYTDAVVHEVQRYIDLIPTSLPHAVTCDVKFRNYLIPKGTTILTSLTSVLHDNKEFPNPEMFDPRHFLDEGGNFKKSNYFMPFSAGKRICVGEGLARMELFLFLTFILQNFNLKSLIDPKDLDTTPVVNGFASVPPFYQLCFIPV
CYP2C19 inh = inhibitors of human CYP2C19 | P33261 | hit rate 21% among 96,000 | CYP2C19 Supersomes, luciferin-H EGE luminescence, 30 min | AID 778 | inhibition, % at 5 µM;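 active means CYP2C19 inhibition above a set limit at 5 µM in the primary screen, cut at about 50% in these data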;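 further: plate controls were negative control wells for no effect and 2.5 mM tranylcypromine positive control for full effect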
cytoskel mod = modifiers of cytoskeleton assembly; hit rate 0.18% among 91,000; HUVEC TNFa F-actin phalloidin imaging, high content; inhibition, % at 2 µM; AID 836;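 active means inhibition above the batch mean plus 3 SD and confirmed as a hit by visual image inspection, cut at about 30% in these data, passing the limit was not always enough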
CYP2C9 activ = activators of human CYP2C9 | P11712 | recombinant CYP2C9, luciferin-H conversion, luminescence; stronger effect = higher value; factor 1 = untreated enzyme, 0 = blocked | activation factor at 5 µM | hit rate 1.4% among 96,000;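 active means activation factor of 2 or more for CYP2C9 at a 5 µM dose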;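 further: 0 = sulfaphenazole-blocked wells and 1 = vehicle-only wells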
E-sel TNF inh = blocks E-selectin expression induced by TNF alpha; hit rate 0.71% among 120,000; HUVEC TNFa-induced E-selectin immunofluorescence, high content; inhibition, % at 2 µM; AID 1246;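 active means inhibition above the batch mean plus 3 SD, and confirmed as a hit on visual image review, cut at about 43% in these data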;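 further: 0% = TNF-stimulated DMSO wells and 100% = unstimulated control wells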
CYP2C9 inhib = human CYP2C9 inhibition. P11712. CYP2C9 Supersomes, luciferin-H conversion, luminescence. inhibition, % at 5 µM. hit rate 20% among 96,000;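 active means blocking of liver enzyme CYP2C9 beyond about 50% at 5 µM, limit read from the data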
An asterisk follows results filed as active; · = no result given.

SMILES | CYP2C19 activ | CYP2C19 inh | cytoskel mod | CYP2C9 activ | E-sel TNF inh | CYP2C9 inhib
Cc1cc2nnc(SCC(=O)NCc3cccs3)n2c2ccccc12 | 0.5 | 49.3 | -26.4 | 3.2* | 41.4 | -220.9
COc1ccc(CC(=O)Nc2cccc(-c3ccc4nnc(C)n4n3)c2)cc1OC | · | · | · | · | -27.0 | ·
O=C(CCSCCc1ccccn1)Nc1ccc(Cl)cn1 | 0.8 | 23.5 | 7.7 | 0.8 | -13.2 | 23.6
Cc1ccccc1N=C(NOCc1ccccc1)c1nonc1N | · | · | -22.4 | · | -35.8 | ·
Cc1cc(C)n(-c2cc(N3CCN(C(=O)c4ccccc4C)CC3)ccc2[N+](=O)[O-])n1 | · | · | 24.4 | · | 3.1 | ·
Cc1[nH]nc2c1C1(CCC3(CC1)OCCO3)C(C#N)=C(N)O2 | 0.9 | 8.7 | -5.4 | 0.9 | 13.2 | 10.4
O=C(COc1ccc(Br)cc1)N1CCN(c2ccccc2)CC1 | 0.3 | 70.6* | 5.7 | 0.6 | 2.4 | 36.7
Cc1ccc(Nc2nnc(SCC(=O)N(C)C3CCS(=O)(=O)C3)s2)cc1 (stereo not drawn) | · | · | · | · | -16.6 | ·
CCCCC(=O)Nc1nc(C)c(-c2csc(Nc3cc(Cl)ccc3OC)n2)s1 | 0.9 | 5.9 | -17.9 | 0.7 | -0.6 | 33.4
CC(C)(C)NC(=O)Cn1nnc(-c2ccc(S(C)(=O)=O)cc2)n1 | 1 | -4.8 | -20.3 | 0.7 | -24.6 | 25.8
Cc1nc(SCC(=O)N(C)Cc2ccco2)c2c(C)c(C)sc2n1 | 0.3 | 68.3* | 13.9 | 0.1 | 8.2 | 87.5*
CCCCCCOc1ccc(N2C(=O)CC(N3CCN(C(=O)c4ccco4)CC3)C2=O)cc1 (stereo not drawn) | 1 | -0.4 | -23.0 | 0.8 | -8.8 | 22.2
COc1cc(/C=N/OCC(=O)NC2CCS(=O)(=O)C2)ccc1OC(F)F (stereo not drawn) | · | · | · | · | -16.1 | ·
CCOC(=O)c1cccc(NC(=O)CSc2nnc(C)n2Cc2ccccc2)c1 | 0.1 | 86.6* | -45.9 | 0.1 | 6.7 | 91.3*
Oc1ccccc1/C=N/n1cnnc1 | 1 | -3.7 | -24.0 | 0.9 | 0.5 | 12.4
Cc1ccc(S(=O)(=O)N2CCN(C3CCN(Cc4ccccc4)CC3)CC2)cc1 | 1 | 3.0 | · | 0.9 | 26.5 | 11.3
CC(C)CC(=O)c1c[nH]c(C(=O)NCCCn2ccnc2)c1 | 0.6 | 40.9 | · | 0.2 | · | 82.0*
CCOc1ccc(CCNC(=O)CCN2C(=O)COc3ccccc32)cc1OCC | 0.9 | 14.6 | -62.9 | 0.7 | · | 32.2
CC(NC(=O)C(C)N1C(=O)C2C3CC(C(Br)C3Br)C2C1=O)c1ccccc1 (stereo not drawn) | · | · | · | · | -22.1 | ·
Cc1sc2ncn(CC(=O)N(CC(=O)NC3CCCC3)Cc3cccs3)c(=O)c2c1C | 0.8 | 23.7 | · | 0.4 | -19.2 | 56.3*
O=C(Cn1cccc1C(=O)c1ccccc1)NCc1ccc2c(c1)OCO2 | 0.5 | 54.7* | -6.6 | 0.7 | · | 33.9
c1ccc(-c2ncc(CSc3nncn3-c3ccccc3)s2)cc1 | 0.4 | 59.0* | 16.4 | 1.3 | -0.8 | -25.5
CCSc1nnc(NC(=O)c2cccc(OCc3c(C)noc3C)c2)s1 | 0.1 | 88.1* | · | 0.1 | 14.5 | 86.3*
CCOc1cc(/C=N/n2cnnc2)ccc1OCC(=O)Nc1ccccc1OC | 0.5 | 54.1* | -8.5 | 0.3 | 5.3 | 69.7*
COC(=O)c1ccccc1NC(=O)CSc1nccc(C)n1 | · | · | · | · | -13.3 | ·
SMILES | CYP2C19 activ | CYP2C19 inh | cytoskel mod | CYP2C9 activ | E-sel TNF inh | CYP2C9 inhib
CC(=O)N1CCc2cc(S(=O)(=O)CCC(=O)NCc3ccc4c(c3)OCO4)ccc21 | 0.6 | 44.9 | -14.1 | 1.2 | -4.9 | -15.7
COc1ccc(-c2cccc(C(=O)NCC(=O)O)c2)cc1 | 1 | 4.9 | -17.2 | 0.8 | -9.0 | 22.6
COc1ccc(N(CC(=O)Nc2cccc(OC)c2)S(=O)(=O)c2c(C)nn(C)c2C)cc1 | 0.3 | 74.7* | 0.8 | 0.2 | · | 82.8*
Cc1cc(C)c(-c2cc(NC(=O)CSc3n[nH]c(N)n3)n(-c3ccccc3)n2)cc1C | 0.1 | 93.9* | 9.6 | 0.1 | -11.9 | 90.2*
CCOc1cc(CNCCc2ccc(S(N)(=O)=O)cc2)ccc1OCc1ccc(Cl)cc1 | 0.5 | 53.5* | -49.2 | 0.6 | -12.9 | 35.1
COc1cccc(Oc2cn[nH]c2-c2ccc(OC)cc2O)c1 | 0 | 99.2* | -0.3 | 0 | · | 99.8*
Cc1cc2ccccc2c(=O)n1CC(=O)NCC(=O)N1CCCC1 | 1 | -2.1 | · | 0.9 | · | 11.9
CN(C)c1nc(OCCNC(=O)Nc2ccccc2)nc(N(C)C)n1 | 0.3 | 73.4* | -12.2 | 0.5 | · | 46.6
CC(C)(C)c1ccc(S(=O)(=O)NCc2ccc(C(=O)N3CCOCC3)cc2)cc1 | 1 | 1.8 | 13.9 | 1.4 | -23.8 | -36.1
NC(=O)c1ccc(-n2nc(C(F)(F)F)c3c2CCCC3)cc1 | · | · | · | · | 11.3 | ·
Nc1cc(OC(=O)c2cccs2)nn1S(=O)(=O)c1ccccc1 | 0.9 | 12.8 | -15.7 | 0.6 | · | 40.3
Cc1c(Cl)cccc1NC(CC(=O)c1ccccc1)C(=O)O (stereo not drawn) | · | · | · | · | -7.5 | ·
Cc1ccc(Nc2nc3nonc3[nH]c2=O)cc1C | 1.1 | -9.3 | · | 0.4 | -19.8 | 58.3*
Cc1cc(=O)oc2c(C)c(OCC(=O)N(C)C)ccc12 | 0.9 | 11.1 | -1.9 | 0.6 | · | 36.4
CC(C)C(=O)Nc1cccc(C(=O)NCc2ccc3c(c2)OCO3)c1 | · | · | · | · | 9.2 | ·
COc1cc(C)c(Cl)cc1S(=O)(=O)NCc1ccncc1 | 0 | 97.9* | 1.0 | 0.5 | -16.1 | 50.5*
C=CCn1c(O)c(C2=c3ccccc3=NC2=O)s/c1=N/c1nccs1 | 0.9 | 9.2 | -4.8 | 0.4 | -11.2 | 61.0*
COC(=O)c1[nH]c2ccc(C)cc2c1NC(=O)CN1CCN(c2ccccc2)CC1 | 0.1 | 89.6* | 7.3 | 0.2 | -11.3 | 75.4*
O=C(Nc1ccc2c(c1)OCO2)c1c(F)c(F)c(F)c(F)c1F | 0.6 | 38.1 | -23.0 | 1 | 10.5 | 0.4
Cc1cc(C)n2c(Nc3ccc4c(c3)OCCO4)c(-c3ccc(C)o3)nc2n1 | 1 | 1.9 | -1.6 | 1.1 | -12.3 | -9.8
N#Cc1cnn(Cc2ccc(Cl)cc2)c1N | 0.5 | 54.9* | 8.2 | 0.9 | 5.4 | 6.1
Cc1ccc(Nc2nc(NCC3CCCO3)nc(N)c2[N+](=O)[O-])cc1 (stereo not drawn) | · | · | · | · | -23.2 | ·
O=C(Cc1ccc(Cl)c(Cl)c1)OCC(=O)c1ccc[nH]1 | 0.1 | 91.2* | 0.1 | 0.5 | · | 51.5*
O=C(c1ccccc1)c1nn(-c2ccc(Cl)cc2)cc1C(=O)c1cc2ccccc2oc1=O | 0.7 | 26.3 | 15.7 | 0.3 | -18.9 | 67.2*
O=C(Nc1ccccc1)c1ccc(N2CCN(c3ccccn3)CC2)c(S(=O)(=O)N2CCOCC2)c1 | 0.1 | 92.4* | 7.8 | 0.1 | 4.9 | 90.7*
Cc1ccc(Sc2cnc(N)nc2C)cc1 | · | · | · | · | -82.8 | ·
Nc1ccc(C(=O)OCCCc2nc3ccccc3[nH]2)cc1 | 0.5 | 51.1* | 10.9 | 0.8 | -9.7 | 18.8
CCn1c(=O)c(C(=O)NCCNCCO)c(O)c2ccccc21 | 0.8 | 24.7 | 35.3 | 1.3 | 6.2 | -26.5
O=C(NC1CC1)C1=COCCO1 | 1.2 | -15.5 | 11.1 | 1 | 2.4 | 1.3
COC(=O)c1ccccc1NC(=O)Cn1cc2c(n1)CCC(C)C2 (stereo not drawn) | 0.9 | 12.7 | · | 0.4 | 2.5 | 60.6*
